# Results as given in paper PMC11006913.
# Where a chain is given by its changes, count along the chain named.
# How the values were obtained:
# Experiment in all cases: PBM; 200 nM protein, PBS
# Details in all cases: dsDNA, one strand shown
# PITX2 = PITX2 (Homo sapiens, UniProt Q99697 72-157)
# HOXD13 [1] = target: HOXD13 (Homo sapiens, UniProt P35453 263-343)
# PROP1 = PROP1 (Homo sapiens, UniProt O75360 56-141)
# CRX = CRX (Homo sapiens, UniProt O43186 26-111, R41L)
# SHOX = SHOX (Homo sapiens, UniProt O15266 103-189, R173C)
# Sequence of SHOX (O15266 103-189 R173C): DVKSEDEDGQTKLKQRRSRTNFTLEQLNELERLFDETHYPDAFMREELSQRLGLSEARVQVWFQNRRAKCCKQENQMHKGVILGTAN
# NKX3-2 [2] = target: NKX3-2 (Homo sapiens, UniProt P78367 192-278, P234S)
# Sequence of NKX3-2 (Homo sapiens, UniProt P78367 192-278, P234S) (P78367 192-278 P234S): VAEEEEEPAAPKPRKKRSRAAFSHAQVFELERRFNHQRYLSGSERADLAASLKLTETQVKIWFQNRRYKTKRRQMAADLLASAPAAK
# NKX3-2 [3] = target: NKX3-2 (Homo sapiens, UniProt P78367 192-278)
# Sequence of NKX3-2 (Homo sapiens, UniProt P78367 192-278) (P78367 192-278): as the sequence (P78367 192-278 P234S) above, with S43P counted along it
# VAX1 [4] = target: VAX1 (Homo sapiens, UniProt Q5SQQ9 86-172)
# Sequence of VAX1 (Homo sapiens, UniProt Q5SQQ9 86-172) (Q5SQQ9 86-172): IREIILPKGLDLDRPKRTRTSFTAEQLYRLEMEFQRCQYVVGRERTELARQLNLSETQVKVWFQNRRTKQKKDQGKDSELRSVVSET
# HOXD13 [5] = target: HOXD13 (Homo sapiens, UniProt P35453 263-343, T313A)
# Sequence of HOXD13 (Homo sapiens, UniProt P35453 263-343, T313A) (P35453 263-343 T313A): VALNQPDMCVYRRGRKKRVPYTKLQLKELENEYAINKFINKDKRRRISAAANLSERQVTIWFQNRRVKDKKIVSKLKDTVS
# VAX1 [6] = target: VAX1 (Homo sapiens, UniProt Q5SQQ9 86-172, T142I)
# Sequence of VAX1 (Homo sapiens, UniProt Q5SQQ9 86-172, T142I) (Q5SQQ9 86-172 T142I): as the sequence (Q5SQQ9 86-172) above, with T57I counted along it
# VAX1 [7] = target: VAX1 (Homo sapiens, UniProt Q5SQQ9 86-172, K157R)
# Sequence of VAX1 (Homo sapiens, UniProt Q5SQQ9 86-172, K157R) (Q5SQQ9 86-172 K157R): as the sequence (Q5SQQ9 86-172) above, with K72R counted along it
# HOXA4 = HOXA4 (Homo sapiens, UniProt Q00056 201-287)
# Sequence of HOXA4 (Q00056 201-287): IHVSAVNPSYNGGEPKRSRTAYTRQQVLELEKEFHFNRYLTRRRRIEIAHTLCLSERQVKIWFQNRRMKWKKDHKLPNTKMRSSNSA
# PAX4 [8] = target: T1, PAX4 (Homo sapiens, UniProt O43316 9-242, F177V)
# T1 sequence: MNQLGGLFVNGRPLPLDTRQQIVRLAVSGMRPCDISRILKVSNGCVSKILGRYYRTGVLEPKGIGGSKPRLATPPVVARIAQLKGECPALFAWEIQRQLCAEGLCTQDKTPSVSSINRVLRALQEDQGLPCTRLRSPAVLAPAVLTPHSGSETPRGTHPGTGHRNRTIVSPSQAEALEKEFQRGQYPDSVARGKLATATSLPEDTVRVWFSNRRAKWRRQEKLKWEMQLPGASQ
# PAX4 [9] = target: T2, PAX4 (Homo sapiens, UniProt O43316 9-242, R227W)
# T2 sequence: T1 sequence with V169F, R219W
# HOXC10 = HOXC10 (Homo sapiens, UniProt Q9NYD6 254-340, K271E)
# Sequence of HOXC10 (Q9NYD6 254-340 K271E): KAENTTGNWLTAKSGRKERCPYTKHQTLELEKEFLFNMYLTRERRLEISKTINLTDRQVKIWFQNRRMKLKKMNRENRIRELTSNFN
# PAX4 [10] = target: T3, PAX4 (Homo sapiens, UniProt O43316 9-242, F177Y)
# T3 sequence: T1 sequence with V169Y
# Sequence of CRX (O43186 26-111 R41L): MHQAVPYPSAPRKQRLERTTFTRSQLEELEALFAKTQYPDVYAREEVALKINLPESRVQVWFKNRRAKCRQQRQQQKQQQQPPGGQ
# Sequence of HOXD13 (Homo sapiens, UniProt P35453 263-343) (P35453 263-343): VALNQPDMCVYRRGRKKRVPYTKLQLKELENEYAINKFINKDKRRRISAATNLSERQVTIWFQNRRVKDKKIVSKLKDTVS
# Sequence of PROP1 (O75360 56-141): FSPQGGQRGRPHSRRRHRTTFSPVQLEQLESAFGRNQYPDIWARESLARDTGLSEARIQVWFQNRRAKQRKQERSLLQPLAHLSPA
sequence,measurement,setting,value
CCTACGTC,binding signal,PITX2,"7.98 upbm affinity estimate (log intensity, higher = more binding, comparable within an allelic series)"
CGATTTAA,binding signal,HOXD13 [1],"10.9 upbm affinity estimate (log intensity, higher = more binding, comparable within an allelic series)"
AGAGTTAA,binding signal,HOXD13 [1],"10.7 upbm affinity estimate (log intensity, higher = more binding, comparable within an allelic series)"
GGTTTATA,binding signal,PITX2,"10.5 upbm affinity estimate (log intensity, higher = more binding, comparable within an allelic series)"
same,binding signal,PROP1,"7.99 upbm affinity estimate (log intensity, higher = more binding, comparable within an allelic series)"
CGGAATCC,binding signal,PITX2,"10.1 upbm affinity estimate (log intensity, higher = more binding, comparable within an allelic series)"
AATAATGC,binding signal,HOXD13 [1],"10.8 upbm affinity estimate (log intensity, higher = more binding, comparable within an allelic series)"
ATCAATAC,binding signal,HOXD13 [1],"10.5 upbm affinity estimate (log intensity, higher = more binding, comparable within an allelic series)"
CGAGATTA,binding signal,PITX2,"12.3 upbm affinity estimate (log intensity, higher = more binding, comparable within an allelic series)"
same,binding signal,CRX,"12.4 upbm affinity estimate (log intensity, higher = more binding, comparable within an allelic series)"
TATTTAGA,binding signal,HOXD13 [1],"10.6 upbm affinity estimate (log intensity, higher = more binding, comparable within an allelic series)"
AATTATGG,binding signal,SHOX,"9.26 upbm affinity estimate (log intensity, higher = more binding, comparable within an allelic series)"
GATAAGCC,binding signal,PITX2,"12.3 upbm affinity estimate (log intensity, higher = more binding, comparable within an allelic series)"
same,binding signal,CRX,"12.4 upbm affinity estimate (log intensity, higher = more binding, comparable within an allelic series)"
AATGAGTA,binding signal,HOXD13 [1],"10.8 upbm affinity estimate (log intensity, higher = more binding, comparable within an allelic series)"
TGGCTTAA,binding signal,PITX2,"12.3 upbm affinity estimate (log intensity, higher = more binding, comparable within an allelic series)"
same,binding signal,CRX,"11.5 upbm affinity estimate (log intensity, higher = more binding, comparable within an allelic series)"
TATTGCGA,binding signal,HOXD13 [1],"10.6 upbm affinity estimate (log intensity, higher = more binding, comparable within an allelic series)"
CATCGACC,binding signal,PITX2,"8.07 upbm affinity estimate (log intensity, higher = more binding, comparable within an allelic series)"
same,binding signal,NKX3-2 [2],"10.6 upbm affinity estimate (log intensity, higher = more binding, comparable within an allelic series)"
same,binding signal,NKX3-2 [3],"10.6 upbm affinity estimate (log intensity, higher = more binding, comparable within an allelic series)"
ACTTAATC,binding signal,PITX2,"12.3 upbm affinity estimate (log intensity, higher = more binding, comparable within an allelic series)"
same,binding signal,CRX,"12.4 upbm affinity estimate (log intensity, higher = more binding, comparable within an allelic series)"
TATATGCA,binding signal,HOXD13 [1],"10.8 upbm affinity estimate (log intensity, higher = more binding, comparable within an allelic series)"
AAGCTGAA,binding signal,PITX2,"9.66 upbm affinity estimate (log intensity, higher = more binding, comparable within an allelic series)"
ACGATATA,binding signal,HOXD13 [1],"10.9 upbm affinity estimate (log intensity, higher = more binding, comparable within an allelic series)"
CTAGCGAG,binding signal,PITX2,"8.11 upbm affinity estimate (log intensity, higher = more binding, comparable within an allelic series)"
GAGAGGCC,binding signal,PITX2,"7.88 upbm affinity estimate (log intensity, higher = more binding, comparable within an allelic series)"
AAGTTGTA,binding signal,HOXD13 [1],"10.7 upbm affinity estimate (log intensity, higher = more binding, comparable within an allelic series)"
ACGGTGCC,binding signal,PITX2,"7.94 upbm affinity estimate (log intensity, higher = more binding, comparable within an allelic series)"
same,binding signal,NKX3-2 [2],"10.5 upbm affinity estimate (log intensity, higher = more binding, comparable within an allelic series)"
same,binding signal,NKX3-2 [3],"10.5 upbm affinity estimate (log intensity, higher = more binding, comparable within an allelic series)"
CGGATTTA,binding signal,PITX2,"12.3 upbm affinity estimate (log intensity, higher = more binding, comparable within an allelic series)"
same,binding signal,CRX,"12.3 upbm affinity estimate (log intensity, higher = more binding, comparable within an allelic series)"
AAGTTATT,binding signal,HOXD13 [1],"10.9 upbm affinity estimate (log intensity, higher = more binding, comparable within an allelic series)"
same,binding signal,VAX1 [4],"10.1 upbm affinity estimate (log intensity, higher = more binding, comparable within an allelic series)"
same,binding signal,HOXD13 [5],"10.8 upbm affinity estimate (log intensity, higher = more binding, comparable within an allelic series)"
same,binding signal,VAX1 [6],"9.9 upbm affinity estimate (log intensity, higher = more binding, comparable within an allelic series)"
same,binding signal,VAX1 [7],"9.7 upbm affinity estimate (log intensity, higher = more binding, comparable within an allelic series)"
ATAAACGA,binding signal,HOXD13 [1],"11.4 upbm affinity estimate (log intensity, higher = more binding, comparable within an allelic series)"
same,binding signal,HOXD13 [5],"11.2 upbm affinity estimate (log intensity, higher = more binding, comparable within an allelic series)"
ATTTCTTA,binding signal,HOXA4,"11.1 upbm affinity estimate (log intensity, higher = more binding, comparable within an allelic series)"
ATATTATG,binding signal,PAX4 [8],"10.7 upbm affinity estimate (log intensity, higher = more binding, comparable within an allelic series)"
same,binding signal,PAX4 [9],"10.9 upbm affinity estimate (log intensity, higher = more binding, comparable within an allelic series)"
AGCAAATC,binding signal,HOXA4,"10.9 upbm affinity estimate (log intensity, higher = more binding, comparable within an allelic series)"
CTCGTTAC,binding signal,HOXD13 [1],"11.1 upbm affinity estimate (log intensity, higher = more binding, comparable within an allelic series)"
same,binding signal,HOXD13 [5],"10.9 upbm affinity estimate (log intensity, higher = more binding, comparable within an allelic series)"
AAGATAAC,binding signal,HOXA4,"10.8 upbm affinity estimate (log intensity, higher = more binding, comparable within an allelic series)"
ATGATATA,binding signal,PAX4 [8],"10.7 upbm affinity estimate (log intensity, higher = more binding, comparable within an allelic series)"
GTAGTAAA,binding signal,HOXC10,"11.1 upbm affinity estimate (log intensity, higher = more binding, comparable within an allelic series)"
CTAATATA,binding signal,PAX4 [8],"10.8 upbm affinity estimate (log intensity, higher = more binding, comparable within an allelic series)"
same,binding signal,PAX4 [10],"10.9 upbm affinity estimate (log intensity, higher = more binding, comparable within an allelic series)"
same,binding signal,PAX4 [9],"10.9 upbm affinity estimate (log intensity, higher = more binding, comparable within an allelic series)"
ATCGTAAC,binding signal,HOXD13 [1],"11 upbm affinity estimate (log intensity, higher = more binding, comparable within an allelic series)"
same,binding signal,HOXD13 [5],"10.9 upbm affinity estimate (log intensity, higher = more binding, comparable within an allelic series)"
CTTAGTTA,binding signal,HOXA4,"11 upbm affinity estimate (log intensity, higher = more binding, comparable within an allelic series)"
